Laboratory results taken from PubChem BioAssay (EPA / NIEHS).
Values joined by “and” are separate entries in the source; they are usually repeats but may differ in a detail not shown here. Identical values can stand only once. Results filed as inconclusive are left out. Active and inactive are the calls of the source. How the source made its calls: active means hit-call score of the fitted dose curve at least 0.9, where 1 is the maximum; inconclusive means response in the unintended direction; inactive means score below 0.9.

These molecules were tested against human Vascular Endothelial Growth Factor Receptor 1 (VEGFR1), FLT1 (gene 2321) (UniProt P17948) (assay: NVS_ENZ_hVEGFR1: NovaScreen (NVS) Enzymatic Assay for human Vascular Endothelial Growth Factor Receptor 1 (VEGFR1) (AID 2283226)).
Chain of human Vascular Endothelial Growth Factor Receptor 1 (VEGFR1), FLT1 (gene 2321) (P17948 whole entry, looked up): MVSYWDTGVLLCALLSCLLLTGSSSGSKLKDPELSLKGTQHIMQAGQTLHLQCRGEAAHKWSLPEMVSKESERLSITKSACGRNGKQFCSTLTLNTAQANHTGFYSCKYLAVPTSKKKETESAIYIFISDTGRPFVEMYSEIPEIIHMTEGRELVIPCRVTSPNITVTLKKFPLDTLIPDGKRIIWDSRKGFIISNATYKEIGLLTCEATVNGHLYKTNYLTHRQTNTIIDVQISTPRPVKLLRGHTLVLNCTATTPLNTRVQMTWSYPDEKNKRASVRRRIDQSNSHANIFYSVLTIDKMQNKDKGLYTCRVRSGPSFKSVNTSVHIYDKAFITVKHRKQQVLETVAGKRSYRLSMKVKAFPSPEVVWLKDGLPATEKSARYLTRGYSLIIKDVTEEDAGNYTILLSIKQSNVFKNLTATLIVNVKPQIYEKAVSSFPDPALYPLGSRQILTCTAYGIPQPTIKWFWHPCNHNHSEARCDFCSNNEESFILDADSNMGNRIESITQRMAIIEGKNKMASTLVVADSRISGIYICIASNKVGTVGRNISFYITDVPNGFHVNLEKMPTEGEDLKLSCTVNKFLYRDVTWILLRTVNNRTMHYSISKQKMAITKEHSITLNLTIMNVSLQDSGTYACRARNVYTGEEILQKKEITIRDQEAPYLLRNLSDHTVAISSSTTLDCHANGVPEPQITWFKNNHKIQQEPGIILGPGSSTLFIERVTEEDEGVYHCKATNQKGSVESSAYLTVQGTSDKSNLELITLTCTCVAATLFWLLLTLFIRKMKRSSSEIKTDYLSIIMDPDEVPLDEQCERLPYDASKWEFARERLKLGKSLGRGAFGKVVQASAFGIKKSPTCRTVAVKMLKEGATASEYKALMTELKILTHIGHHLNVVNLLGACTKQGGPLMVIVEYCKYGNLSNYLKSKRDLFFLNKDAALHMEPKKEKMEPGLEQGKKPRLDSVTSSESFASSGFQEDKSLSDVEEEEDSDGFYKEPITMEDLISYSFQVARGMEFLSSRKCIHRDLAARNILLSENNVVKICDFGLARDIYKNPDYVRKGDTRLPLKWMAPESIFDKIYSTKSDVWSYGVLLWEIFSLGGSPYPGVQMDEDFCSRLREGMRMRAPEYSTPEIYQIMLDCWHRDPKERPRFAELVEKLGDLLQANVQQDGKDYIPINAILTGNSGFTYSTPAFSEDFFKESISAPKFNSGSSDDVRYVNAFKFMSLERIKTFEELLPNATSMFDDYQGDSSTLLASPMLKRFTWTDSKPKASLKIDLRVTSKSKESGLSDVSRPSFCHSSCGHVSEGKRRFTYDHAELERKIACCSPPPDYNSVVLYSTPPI
Method: NVS_ENZ_hVEGFR1 is a biochemical, single-readout assay that uses extracted gene-proteins in a cell-free assay. Measurements were taken 1 hour after chemical dosing in a 384-well plate.NVS_ENZ_hVEGFR1 is one of one assay component(s) measured or calculated from the NVS_ENZ_hVEGFR1 assay. It is designed to make measurements of enzyme activity, a form of enzyme reporter, as detected with fluorescence intensity signals by Fluorescence and electrophoretic mobility shift technology.Data from the assay component NVS_ENZ_hVEGFR1 was analyzed into 1 assay endpoint. This assay endpoint, NVS_ENZ_hVEGFR1, was analyzed in the positive analysis fitting direction relative to DMSO as the negative control and baseline of activity. Using a type of enzyme reporter, loss-of-signal activity can be used to understand changes in the enzymatic activity as they relate to the gene FLT1. Furthermore, this assay endpoint can be referred to as a primary readout, because this assay has produced multiple assay endpoints where this one serves a enzymatic activity function. To generalize the intended target to other relatable targets, this assay endpoint is annotated to the kinase intended target family, where the subfamily is receptor tyrosine kinase.
Binding assays used specific radioligands (tritiated, iodinated) with non-radioactive competitive displacement ligands in agonist or antagonist protocols (as indicated) and various reference compounds and inhibitors to titrate specific binding to receptors and transporters. Most enzyme assays (CYPs, kinases, phosphatases, proteases, HDACs) used recombinant protein and specific substrates (fluorescence mostly, some colorimetric and radioactive) and inhibitors, followed by a biochemical separation of substrate and product. All assays for the biochemical HTS were initially run in duplicate at a single concentration (10 uM for CYP450 assays and 25 uM for all others). […] Each assay was run with positive and negative controls, and concurrent controls on every plate. The follow-up (secondary) screen tested active chemical-pairs in concentration series, as well as a few additional assays not tested in the primary screen, some selected negative inactives, and several cases re-run in the concentration series for confirmatory purposes.
For `Nc1ncc([N+](=O)[O-])s1`, the AC50 was 40.4 µM (active).
With `CC(=O)[O][Hg][c]1ccccc1` the outcome was “inactive”.
`COP(=S)(OC)Oc1cc(Cl)c(Cl)cc1Cl` was tested, and the outcome was “inactive”.
In the case of `CCOP(=S)(OCC)Oc1ccc(S(C)=O)cc1` (stereo not given), the outcome was “inactive”.

Each molecule was assayed against rabbit Imidazoline 2 Central (I2C), CKB (gene 100009085) (UniProt P00567) (assay: NVS_ENZ_rabI2C: NovaScreen (NVS) Enzymatic Assay for rabbit Imidazoline 2 Central (I2C) (AID 2283228)).
Chain of rabbit Imidazoline 2 Central (I2C), CKB (gene 100009085) (P00567 whole entry, looked up): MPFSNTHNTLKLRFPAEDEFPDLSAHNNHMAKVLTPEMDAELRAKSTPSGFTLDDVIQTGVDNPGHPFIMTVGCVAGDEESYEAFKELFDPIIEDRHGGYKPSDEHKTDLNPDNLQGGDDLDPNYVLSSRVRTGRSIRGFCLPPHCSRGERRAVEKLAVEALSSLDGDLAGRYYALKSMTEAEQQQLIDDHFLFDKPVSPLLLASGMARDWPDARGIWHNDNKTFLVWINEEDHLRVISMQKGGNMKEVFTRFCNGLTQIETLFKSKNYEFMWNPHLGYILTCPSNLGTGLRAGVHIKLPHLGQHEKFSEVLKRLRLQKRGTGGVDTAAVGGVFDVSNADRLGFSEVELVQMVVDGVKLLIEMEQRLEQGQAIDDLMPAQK
Method in brief: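 Rabbit brain membranes, cell-free; readout by filter-based scintillation counting 1.5 hours after dosing, loss of signal vs DMSO. Initial duplicate test at 25 uM, then concentration-response with 50 uM top concentration.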
With `COc1cc(-c2ccc(N)c(OC)c2)ccc1N` the AC50 was 10.4 µM (active) and 18.1 µM (active).
With `CCC(=O)C(CC(C)N(C)C)(c1ccccc1)c1ccccc1` (stereo not given) the AC50 was 3.37 µM (active).
In the case of `CCN1CCC2(CC1)COc1cc3c(cc12)N(C(=O)c1ccc(-c2ccc(-c4nnc(C)o4)cc2C)cc1)CC3`, the outcome was “inactive”.

These molecules were tested against human Vascular Endothelial Growth Factor Receptor 2 (VEGFR2), KDR (gene 3791) (UniProt P35968) (assay: NVS_ENZ_hVEGFR2: NovaScreen (NVS) Enzymatic Assay for human Vascular Endothelial Growth Factor Receptor 2 (VEGFR2) (AID 2283230)).
Chain of human Vascular Endothelial Growth Factor Receptor 2 (VEGFR2), KDR (gene 3791) (P35968 whole entry, looked up): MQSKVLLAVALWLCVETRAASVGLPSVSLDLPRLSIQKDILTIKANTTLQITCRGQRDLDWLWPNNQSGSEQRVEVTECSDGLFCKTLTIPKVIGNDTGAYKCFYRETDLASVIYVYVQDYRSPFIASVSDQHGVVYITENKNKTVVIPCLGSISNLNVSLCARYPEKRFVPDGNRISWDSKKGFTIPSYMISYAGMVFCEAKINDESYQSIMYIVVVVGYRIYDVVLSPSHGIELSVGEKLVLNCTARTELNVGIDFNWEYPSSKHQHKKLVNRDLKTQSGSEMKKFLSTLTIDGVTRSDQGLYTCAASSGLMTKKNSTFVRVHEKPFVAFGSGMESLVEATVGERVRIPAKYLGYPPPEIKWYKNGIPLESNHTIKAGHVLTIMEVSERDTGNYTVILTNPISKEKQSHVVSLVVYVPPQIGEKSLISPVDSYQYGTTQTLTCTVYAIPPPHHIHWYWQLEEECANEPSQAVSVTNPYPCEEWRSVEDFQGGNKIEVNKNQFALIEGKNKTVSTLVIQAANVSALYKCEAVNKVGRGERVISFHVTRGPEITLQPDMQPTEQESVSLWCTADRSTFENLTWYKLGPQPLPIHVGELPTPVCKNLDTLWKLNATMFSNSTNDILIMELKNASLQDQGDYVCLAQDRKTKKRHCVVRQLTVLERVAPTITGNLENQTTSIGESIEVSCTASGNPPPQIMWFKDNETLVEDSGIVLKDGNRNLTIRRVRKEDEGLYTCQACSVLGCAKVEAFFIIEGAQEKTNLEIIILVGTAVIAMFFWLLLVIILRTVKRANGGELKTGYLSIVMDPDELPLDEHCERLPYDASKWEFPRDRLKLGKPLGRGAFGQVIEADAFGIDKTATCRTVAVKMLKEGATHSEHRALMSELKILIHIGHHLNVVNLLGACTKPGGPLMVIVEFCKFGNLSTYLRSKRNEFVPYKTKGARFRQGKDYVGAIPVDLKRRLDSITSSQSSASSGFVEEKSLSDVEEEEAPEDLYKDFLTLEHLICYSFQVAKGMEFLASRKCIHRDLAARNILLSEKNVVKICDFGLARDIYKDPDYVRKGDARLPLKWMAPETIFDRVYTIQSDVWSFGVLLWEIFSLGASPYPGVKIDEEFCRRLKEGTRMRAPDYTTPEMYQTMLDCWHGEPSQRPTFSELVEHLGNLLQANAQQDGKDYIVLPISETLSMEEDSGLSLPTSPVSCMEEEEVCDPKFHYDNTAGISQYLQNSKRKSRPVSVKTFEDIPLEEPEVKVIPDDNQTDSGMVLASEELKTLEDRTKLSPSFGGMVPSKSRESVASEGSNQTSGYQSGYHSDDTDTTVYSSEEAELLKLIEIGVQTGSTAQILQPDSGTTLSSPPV
Method in brief: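 Cell-free recombinant VEGFR2 kinase, fluorescent substrate with electrophoretic mobility-shift separation; read 1 h after dosing. Screened at 25 uM in duplicate, hits to concentration-response up to 50 uM; loss-of-signal versus DMSO.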
With `O=C(Nc1ccc2[nH]ccc2c1)c1cc2cc(F)ccc2n1Cc1cccc(F)c1` the outcome was “inactive”.
With `COP(=S)(OC)Oc1ccc(Sc2ccc(OP(=S)(OC)OC)cc2)cc1` the outcome was “inactive”.
In the case of `CC(C)(C)CC(C)(C)c1ccc(O)cc1`, the outcome was “inactive”.
For `CC(=O)[O][Hg][c]1ccccc1`, the outcome was “inactive”.
`CCC(C)(C)c1ccc(O)c(C(C)(C)CC)c1` was tested, and the outcome was “inactive”.
For `CCCCCCCCc1ccc(O)cc1`, the outcome was “inactive”.
In the case of `CC(C)(c1ccccc1)c1ccc(O)c(C(C)(C)c2ccccc2)c1`, the outcome was “inactive”.
`O=C1C2(Cl)C3(Cl)C4(Cl)C(Cl)(Cl)C5(Cl)C3(Cl)C1(Cl)C5(Cl)C24Cl` (stereo not given) was tested, and the outcome was “inactive”.

These molecules were tested against sheep Cyclooxygenase-2 (Cox2), PTGS2 (gene 443460) (UniProt P79208) (assay: NVS_ENZ_oCOX2: NovaScreen (NVS) Enzymatic Assay for sheep Cyclooxygenase-2 (Cox2) (AID 2283231)).
Chain of sheep Cyclooxygenase-2 (Cox2), PTGS2 (gene 443460) (P79208 whole entry, looked up): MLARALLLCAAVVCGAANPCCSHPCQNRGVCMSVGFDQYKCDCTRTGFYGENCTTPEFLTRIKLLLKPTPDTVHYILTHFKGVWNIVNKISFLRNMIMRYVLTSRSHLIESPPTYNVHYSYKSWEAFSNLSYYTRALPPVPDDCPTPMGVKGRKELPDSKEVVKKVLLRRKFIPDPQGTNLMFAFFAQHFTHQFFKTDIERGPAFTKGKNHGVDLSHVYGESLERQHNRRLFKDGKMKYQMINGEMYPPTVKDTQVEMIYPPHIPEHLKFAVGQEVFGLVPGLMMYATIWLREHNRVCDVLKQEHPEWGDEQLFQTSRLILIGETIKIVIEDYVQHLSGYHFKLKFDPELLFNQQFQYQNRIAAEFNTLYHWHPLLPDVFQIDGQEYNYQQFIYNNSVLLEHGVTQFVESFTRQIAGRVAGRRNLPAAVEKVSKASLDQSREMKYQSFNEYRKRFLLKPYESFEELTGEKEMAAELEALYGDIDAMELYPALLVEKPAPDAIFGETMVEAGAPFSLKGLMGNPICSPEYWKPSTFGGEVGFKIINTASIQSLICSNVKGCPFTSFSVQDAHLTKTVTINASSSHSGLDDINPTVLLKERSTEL
Method in brief: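 Enzyme from ovine placenta, cell-free; colorimetric absorbance read 0.66 hour after dosing, loss of signal vs DMSO. Screened in duplicate at 25 uM, then concentration-response up to 50 uM.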
In the case of `ClC1(Cl)C2(Cl)C3(Cl)C4(Cl)C(Cl)(Cl)C5(Cl)C3(Cl)C1(Cl)C5(Cl)C24Cl` (stereo not given), the outcome was “inactive”.
For `COc1cc(OC)nc(NC(=O)NS(=O)(=O)c2ncccc2C(=O)N(C)C)n1`, the outcome was “inactive”.
For `CC(C)(C)CC(C)(C)c1ccc(O)cc1`, the outcome was “inactive”.
`CC(C)(OO)c1ccccc1` was tested, and the AC50 was 6.28 µM (active).
With `O=c1[nH]c(=O)[nH]c(=O)[nH]1` the outcome was “inactive”.
With `CC(C)(C)c1cc(O)ccc1O` the AC50 was 6.85 µM (active).
`CC12CC1(C)C(=O)N(c1cc(Cl)cc(Cl)c1)C2=O` (stereo not given) was tested, and the AC50 was 3.77 µM (active).

The molecules below were run on rat Monoamine Oxidase, MAO-A, Peripheral (MAOAP), gene 29253 (assay: NVS_ENZ_rMAOAP: NovaScreen (NVS) Enzymatic Assay for rat Monoamine Oxidase, MAO-A, Peripheral (MAOAP) (AID 2283237)).
Method in brief: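 Scintillation counting tracked MAO-A activity in a cell-free rat liver mitochondrial membrane prep, read 1.17 hours after compound addition. Single-point duplicate testing at 25 uM preceded concentration-response follow-up; activity was fitted relative to DMSO.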
With `CC(=O)[O][Hg][c]1ccccc1` the AC50 was 1.13 µM (active).
With `CCN1CCC2(CC1)COc1cc3c(cc12)N(C(=O)c1ccc(-c2ccc(-c4nnc(C)o4)cc2C)cc1)CC3` the AC50 was 23.4 µM (active).
For `CC12CC1(C)C(=O)N(c1cc(Cl)cc(Cl)c1)C2=O` (stereo not given), the outcome was “inactive”.
